Structures are written as SMILES. The whole screen tested about 330,000 compounds, of which about 4,400 (1.3%) were called active. The list comes from a sample in which actives are over-represented; it also holds similar structures and randomly drawn compounds. A number with no mark means an inactive call.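 Rule for the calls: active = growth inhibition of the mutant yeast at or above 50%; inactive = the rest.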

A short description of the assay: growth inhibition of tim23-1 ts yeast – luminescence, uHTS, primary screen (AID 463212).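 Note: temperature-sensitive mutant grown at 25 °C; plate controls were DMSO-treated mutant yeast for no effect and medium wells lacking yeast for full effect.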 To be noted: S. cerevisiae tim23-1 growth, BacTiter-Glo luminescence, 24 h; at 20 µM; hits give high values.
Turning to `COc1ccc(C(=O)CCC(=O)Nc2ccc(Cl)cc2)cc1`, the inhibition is 12.1%.

Consider `N/C(=N\OC(=O)Nc1ccc(Cl)c(Cl)c1)c1ncc(C(F)(F)F)cc1Cl`, for which the inhibition was 73.9% (active).

In the case of `O=C(CCc1ccccc1)NNC(=O)COc1ccc(Cl)cc1`, the inhibition was 7.58%.

In the case of `CC(=O)NC(Cc1ccccc1)C(=O)NC1CCN(c2ncccc2[N+](=O)[O-])CC1` (configuration not stated), the inhibition was 10.9%.

Take `C#CCNC(=O)[C@H](Cc1ccc(C(=O)c2ccccc2)cc1)NC(=O)OC(C)(C)C`: the inhibition was 5.1%.

Consider `CCOC(=O)C1CCN(C(=O)c2cccc(S(=O)(=O)N(CC)c3ccccc3)c2)CC1`, for which the inhibition was 14.3%.

For `CCOC(=O)c1c(N)nn(C(=O)c2ccccc2)c1-c1ccccc1`, the inhibition is 27%.

In the case of `Cc1nn(-c2ccccc2)c(C)c1/C=C/C(=O)OC(C)C(N)=O` (configuration not stated), the inhibition is 10.4%.

For `O=[N+]([O-])c1ccc2c(c1)Nc1nc3ccccc3nc1N2`, the inhibition was 59.9% (active).

Take `COc1cc(/C=N/NC(=O)CCc2n[nH]c(=O)[nH]c2=O)ccc1O`: the inhibition is 5.73%.

Take `O=C(N/N=C/C=C/c1ccco1)c1cccs1`: the inhibition is 59.4% (active).

For `O=C(NCc1ccc2c(c1)OCO2)c1sccc1Br`, the inhibition is 11%.

In the case of `O=C(CNC(=O)c1cccs1)N/N=C/c1cccc(Br)c1`, the inhibition was 16.1%.

For `COc1ccccc1C(=O)NC(=O)COC(=O)c1ccco1`, the inhibition was 1.32%.

As for `Cc1cc(C)cc(OCC(=O)O/N=C(\N)Cc2ccc([N+](=O)[O-])cc2)c1`, the inhibition was 26.9%.

With `Cc1cc2ncn(CCCCOc3ccccc3)c2cc1C`, the inhibition is 51.5% (active).

In the case of `CCOc1ccccc1C1NC(=O)NC(C)=C1C(=O)OCc1ccco1` (configuration not stated), the inhibition was 16%.

Consider `Cc1cccc(NC(=O)Cn2cc(C(=O)c3ccco3)c3ccccc32)c1`, for which the inhibition was 7.71%.

`Cc1ccc(N2C(=O)CC(Sc3ncn[nH]3)C2=O)cc1` (configuration not stated): the inhibition was -0.146%.

Turning to `Cc1ccc2nc(SCC(=O)N3CC(C)OC(C)C3)nc(=O)n2c1` (configuration not stated), the inhibition is 10.2%.

For the compound `N/C(Cc1ccc([N+](=O)[O-])cc1)=N\OC(=O)C1CCCCC1`, the inhibition is 58.8% (active).

Regarding `Cc1ccc(C(=O)Oc2ccc(C(=S)N3CCOCC3)cc2)cc1`, the inhibition is -1.92%.

Regarding `O=S(=O)(Nc1ccc(O)c2ccccc12)c1ccc(OC(F)(F)F)cc1`, the inhibition was 28.5%.

Regarding `Cc1ccc2c(c1)C1C[N+](C)(CC(=O)c3ccccc3)CCC1N2C(=O)c1ccccc1Cl` (configuration not stated), the inhibition is -4.6%.

As for `CC/C(=N\NC(=S)NC(C)C)c1ccc(OC(F)F)cc1`, the inhibition was 30.3%.

Take `O=c1oc(-c2ccccc2NS(=O)(=O)c2ccc(Cl)cc2)nc2ccccc12`: the inhibition was 59.8% (active).

For `Cn1c(Nc2ccccc2)cc(=O)n(C)c1=O`, the inhibition is 6.86%.

As to `O=C(CSc1nnnn1C1CCCC1)N1CCCCC1`, the inhibition is 4.13%.

Regarding `CCN1/C(=C\c2ccc3ccccc3[n+]2CC)Sc2cc(C)ccc21`, the inhibition was 51.5% (active).

Consider `CN(CCC1CCOCC1)C(=O)CC1C(=O)NCCN1Cc1cccc(F)c1` (configuration not stated), for which the inhibition was -8.17%.

In the case of `Cc1ccc(NC(=O)C(=O)NCc2ccc(/C=N/NC(=O)c3c(C)nc4cc(C)ccn34)o2)cc1`, the inhibition was 13.6%.

`CCCc1cc(=O)[nH]c(SCC(=O)OCc2ccccc2)n1`: the inhibition was 6.03%.

Take `Cc1cc(Nc2ccccc2)n(C(=O)c2ccc(N)cc2)n1`: the inhibition is 57.6% (active).

As for `CCOC(=O)Nc1ccc2c(c1)N(C(=O)CN1CCN3CCCC3C1)c1ccccc1CC2` (configuration not stated), the inhibition is 11.3%.

Consider `Cc1cc(NC(=O)CSC2=NS(=O)(=O)c3cc(Cl)ccc3N2)no1`, for which the inhibition is 11.8%.

For `CCN(C(=O)COC(=O)C1CCN(S(=O)(=O)c2ccc(C)c(C)c2)CC1)C1CCS(=O)(=O)C1` (configuration not stated), the inhibition is 0.758%.

Turning to `COc1ccc(OC)c(NC(=O)CN(Cc2ccc(Cl)cc2)S(C)(=O)=O)c1`, the inhibition is 9.4%.

For the compound `COCCNc1ccc(-c2n[nH]c(=O)c3ccccc23)cc1[N+](=O)[O-]`, the inhibition is 1.96%.

Consider `Cc1ccccc1NC(=S)NNC(=O)c1cccc(Br)c1`, for which the inhibition was 14.7%.

Regarding `CCC(=O)Nc1ccc(C(=O)CSc2nnc(CNc3ccc(Cl)cc3)o2)cc1OC`, the inhibition is -7.17%.

Regarding `CC(C)(C)OC(=O)CNC(=O)c1[nH]cnc1C(=O)N[C@@H](CCCCN)C(=O)OC(C)(C)C`, the inhibition was -2.18%.

For the compound `O=C(CSc1ncn[nH]1)Nc1ccc(Br)cc1Br`, the inhibition is -3%.

In the case of `Cc1ccc(Oc2nc(-c3ccccn3)nc3ccccc23)cc1`, the inhibition was 63.6% (active).

`Cc1occc1C(=O)N/N=C/c1ccc(-c2cccc([N+](=O)[O-])c2)o1`: the inhibition is 26%.

As for `CCCCC1(C(=O)OCC)NC(c2ccc(O)cc2)C2C(=O)N(c3ccccc3)C(=O)C21` (configuration not stated), the inhibition is 1.2%.

`CCC(=O)N1CCN(c2ccccc2NC(=O)COc2cccc(C)c2C)CC1`: the inhibition is 13.7%.

With `COc1ccc(-c2cc3ncccc3cn2)cc1`, the inhibition is 9.46%.

For `O=C(Nc1nnc(SCc2c(Cl)cccc2Cl)s1)C1CCCO1` (configuration not stated), the inhibition is 52.3% (active).

In the case of `O=C(N/N=C/c1cccc(OCc2ccccc2)c1)c1ccc(Br)o1`, the inhibition was 47.5%.

Take `O=C(Cc1ccccc1)NCC1OCCc2ccccc21` (configuration not stated): the inhibition is 4.02%.

Regarding `CSCCC(NC(=O)COc1ccccc1)C(=O)N(C)CC(=O)Nc1ccc(C)cc1` (configuration not stated), the inhibition is 8.43%.

Consider `COc1cc(CC(=O)N/N=C/c2ccccc2)c([N+](=O)[O-])cc1OC`, for which the inhibition was 4.64%.

Regarding `COc1ccc(CNC(=O)CCn2cccc2)cc1`, the inhibition is 6.47%.

On to `O=C(OCc1cc2ccccc2[nH]c1=O)c1cccnc1`, for which the inhibition was -4.57%.

Regarding `COC(=O)c1sccc1NN1C(=O)c2ccccc2C1=O`, the inhibition is 13.6%.

Turning to `COc1ccc(C(C[N+](=O)[O-])n2nc(C)cc2C)cc1` (configuration not stated), the inhibition is 84.7% (active).

Turning to `Clc1cccc(-c2nc(NCC3CCCO3)c3ccccc3n2)c1` (configuration not stated), the inhibition is 28.9%.

`NS(=O)(=O)c1ccc(NC(=S)N2CCCC2)cc1`: the inhibition is -14.9%.

Regarding `COC(=O)CSC1=C(C#N)C(c2ccccc2OC)C(C(=O)OC)C(=O)N1` (configuration not stated), the inhibition is 12.9%.

As for `COc1ccc(Cn2c(=S)[nH]c3cc(C(=O)NCCCN4CCOCC4)ccc3c2=O)cc1`, the inhibition was 18%.

Regarding `CC(=O)c1ccccc1NC(=O)C1CC(=O)N(c2ccc3c(c2)OCCO3)C1` (configuration not stated), the inhibition is 14.1%.

With `COCCOC(=O)C1=C(C)N=c2s/c(=C\c3cccs3)c(=O)n2C1c1cccs1` (configuration not stated), the inhibition was -11.4%.

In the case of `COc1ccc(C(=O)Nc2cccc(NC(=O)c3ccc(OC)cc3OC)n2)c(OC)c1`, the inhibition was -26.2%.

On to `Cc1ccc(NC(=O)c2cc(-c3ccccc3O)n[nH]2)cc1C`, for which the inhibition was -2.65%.

Turning to `Fc1ccc2cnc(-c3ccccc3)cc2c1`, the inhibition is 31.1%.

Regarding `CCOC(=O)c1cc2c(=O)n3ccccc3nc2n(CC(C)C)c1=NC(=O)c1c(-c2c(F)cccc2Cl)noc1C`, the inhibition is 28.6%.

For `CCc1nnc(NS(=O)(=O)c2ccc(NC(=S)NC(=O)/C=C/c3cccs3)cc2)s1`, the inhibition was 96.1% (active).

Turning to `O=C(Oc1cccc(O)c1)C1CCCCC1`, the inhibition was 25.1%.

Turning to `CCC1(CC)NC(=O)N(Cc2nc3ccccc3s2)C1=O`, the inhibition was 21.9%.

`Cc1ccc(CNC(=O)Cn2cnc(S(=O)(=O)N3CCCCC3)c2)o1`: the inhibition was -6.13%.

Turning to `Cc1cccc(-c2nc3ccccc3c(=O)n2NC(=O)Cc2ccc(Cl)cc2)c1`, the inhibition was 23.4%.

With `CC(=O)c1ccc(NC(=O)c2ccc(-n3cncn3)c([N+](=O)[O-])c2)cc1`, the inhibition is -6.94%.

With `CN1CCN(c2nc(Nc3ccc(O)cc3)nc3ccccc23)CC1`, the inhibition is -37.1%.

For `O=C(COC(=O)Cc1ccc(Br)cc1)Nc1c(F)c(F)c(F)c(F)c1F`, the inhibition is 5.57%.

In the case of `Cc1cccc(-c2nc(Nc3ccc(O)cc3)c3ccccc3n2)c1`, the inhibition is 62.7% (active).

Consider `O=C(NC(=S)NC1CCSC1=O)c1ccccc1F` (configuration not stated), for which the inhibition was -11.9%.

`Cc1ccccc1Nc1nc(-c2cccnc2)cs1`: the inhibition is 33.4%.

On to `Cc1ccccc1NC(=O)COc1cccc2c1CCNC2=O`, for which the inhibition was 12.3%.

`Cc1cccc(CC(=O)N2CCN=C2SCc2ccc([N+](=O)[O-])cc2)c1`: the inhibition is -3.28%.

For `O=C1N=C(N2CCCC2)S/C1=C\c1cccc(Br)c1`, the inhibition was 27.3%.

With `CCN(CC(=O)Nc1ccc(OC)cc1)C(=O)c1ccc(=O)n(Cc2ccccc2)n1`, the inhibition was 7.12%.

For `Cc1nn(CC(=O)Nc2nc3ccccc3s2)c(C)c1[N+](=O)[O-]`, the inhibition is 69.8% (active).

Turning to `COc1ccc([N+](=O)[O-])cc1C1NN=C(c2cccc3ccccc23)S1` (configuration not stated), the inhibition is 0.511%.

With `COc1ccc(C(=O)COC(=O)c2ccc3ccccc3n2)cc1`, the inhibition is 40.7%.

On to `CNC(=O)/C(C#N)=C/c1c(F)cccc1Cl`, for which the inhibition is 75.8% (active).

Turning to `CCOc1ccc(NC(=O)CCC(=O)n2nc(C)cc2C)cc1`, the inhibition is 14.6%.

Regarding `COc1cc(NS(=O)(=O)c2ccc(N/C=C(\C=O)c3nc4cc(Cl)ccc4o3)cc2)nc(OC)n1`, the inhibition was 15.4%.

As for `CCOc1cc(/C=C2\SC(N3CCCC(C)C3)=NC2=O)ccc1O` (configuration not stated), the inhibition was 51.4% (active).

In the case of `Cc1ccccc1N1CC(C(=O)Nc2ccc3c(c2)OCO3)CC1=O` (configuration not stated), the inhibition was 2.96%.

As for `O=c1ccc2cc(S(=O)(=O)Nc3ccccc3F)ccc2o1`, the inhibition was 17.6%.

For `COc1cccc(NC(=O)CN(C)C(=O)CSCc2nc3scc(-c4cccs4)c3c(=O)[nH]2)c1`, the inhibition is 4.94%.

With `N/C(=N\OC(=O)CCc1ccccc1)c1cccnc1`, the inhibition was 18.1%.

In the case of `CCOC(=O)/C=C/C(=O)OCC(=O)NC(c1ccccc1)c1ccccc1`, the inhibition was 40.9%.

As for `Cc1ccnc(NC(=O)CCC(=O)N(CC(=O)NCCc2ccccc2)Cc2cccs2)c1`, the inhibition is 6.97%.

As to `N/C(Cc1ccc([N+](=O)[O-])cc1)=N\OC(=O)COc1ccc2ccccc2c1`, the inhibition is 60.5% (active).

For `CC(C)[C@H](NC(=O)OCc1ccccc1)C(=O)OCc1ccccc1`, the inhibition was 16%.

As to `O=C(NC1(C(F)(F)F)NC(=O)N(C2CCCCC2)C1=O)c1ccco1` (configuration not stated), the inhibition is 14.4%.

The values above are taken from PubChem BioAssay AID463212 (Sanford-Burnham Center for Chemical Genomics, 2010).
